For experiment [1], the target named is Rap guanine nucleotide exchange factor 3 (Homo sapiens) (UniProt O95398). In words: Confirmatory qHTS for antagonist of cAMP-regulated guanine nucleotide exchange factor 3 (EPAC1) (AID 1645880). Further: nearly all actives have a fitted effect of over 55% in size. Further: potency means the concentration at half of the fitted maximal effect.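 On activity, negative = inhibition: plate controls were DMSO only for no effect and full effect of the ATA control for full effect.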 The settings on record: EPAC1 Rap1B-BODIPY-GDP exchange, fluorescence; activity, negative = inhibition: at 115 µM (top of the series). An outline of the steps: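 Nucleotide exchange uses 100 nM EPAC1, 250 nM RAP1B-BODIPY-GDP and 50 uM GDP, with compounds in a concentration-titration series. After 5 min at room temperature, fluorescence (480 nm ex/540 nm em) is read every 5 min for 30 min. Data are normalized to control ATA and DMSO.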
(Quantitative high-throughput screening tests each substance at several concentrations.)

The target is the same in experiment [2]. Kind of experiment: Confirmatory qHTS for agonist of cAMP-regulated guanine nucleotide exchange factor 3 (EPAC1) (AID 1645881).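 Further: EPAC1 catalysed release of BODIPY-GDP from Rap1B seen as fluorescence loss; 100% = effect of cAMP agonist control; nearly all actives have a fitted effect of over 75% in size.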
Experiment [3] addresses Rap guanine nucleotide exchange factor 4 (Homo sapiens) (UniProt Q8WZA2). In words: Confirmatory qHTS for agonist of cAMP-regulated guanine nucleotide exchange factor 4 (EPAC2) (AID 1645884).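 Further: nucleotide exchange releases bodipy-GDP from Rap1 and this lowers its fluorescence; on the % scale 0 is the no-effect control and ±100 the full control effect; nearly all actives have a fitted effect of over 65% in size.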
Experiment [4] addresses Rap guanine nucleotide exchange factor 3 (Homo sapiens) (UniProt O95398). In words: Counterscreen qHTS for antagonist of cAMP-regulated guanine nucleotide exchange factor 3 (EPAC1) (AID 1645888).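 Further: fluorescence loss as bound BODIPY-GDP is released from Rap1B; % of control where 0% means no effect.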 The essentials: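 Measured: fluorescence of BODIPY-GDP bound to Rap1B, which falls as exchange proceeds. Conditions include 50 uM competing GDP, 5 and 30 min reads, and a later cAMP challenge for antagonist detection.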
In general terms: A counterscreen serves to expose hits that act by an unwanted route or on another target.

Records with an inconclusive call do not appear. Values without a mark were called inactive. Calls of active or inactive are those of the source. The call rests on the fitted dose curve; in most records, active means well fitted curve in the direction sought with a large enough effect; inconclusive means small, poorly fitted or top-dose-only effect, or another doubt; inactive means no such curve, though single readings can be large; an effect the other way counts as inactive or inconclusive.

Rap guanine nucleotide exchange factor 4 (Homo sapiens), sequence (Q8WZA2 whole entry, looked up): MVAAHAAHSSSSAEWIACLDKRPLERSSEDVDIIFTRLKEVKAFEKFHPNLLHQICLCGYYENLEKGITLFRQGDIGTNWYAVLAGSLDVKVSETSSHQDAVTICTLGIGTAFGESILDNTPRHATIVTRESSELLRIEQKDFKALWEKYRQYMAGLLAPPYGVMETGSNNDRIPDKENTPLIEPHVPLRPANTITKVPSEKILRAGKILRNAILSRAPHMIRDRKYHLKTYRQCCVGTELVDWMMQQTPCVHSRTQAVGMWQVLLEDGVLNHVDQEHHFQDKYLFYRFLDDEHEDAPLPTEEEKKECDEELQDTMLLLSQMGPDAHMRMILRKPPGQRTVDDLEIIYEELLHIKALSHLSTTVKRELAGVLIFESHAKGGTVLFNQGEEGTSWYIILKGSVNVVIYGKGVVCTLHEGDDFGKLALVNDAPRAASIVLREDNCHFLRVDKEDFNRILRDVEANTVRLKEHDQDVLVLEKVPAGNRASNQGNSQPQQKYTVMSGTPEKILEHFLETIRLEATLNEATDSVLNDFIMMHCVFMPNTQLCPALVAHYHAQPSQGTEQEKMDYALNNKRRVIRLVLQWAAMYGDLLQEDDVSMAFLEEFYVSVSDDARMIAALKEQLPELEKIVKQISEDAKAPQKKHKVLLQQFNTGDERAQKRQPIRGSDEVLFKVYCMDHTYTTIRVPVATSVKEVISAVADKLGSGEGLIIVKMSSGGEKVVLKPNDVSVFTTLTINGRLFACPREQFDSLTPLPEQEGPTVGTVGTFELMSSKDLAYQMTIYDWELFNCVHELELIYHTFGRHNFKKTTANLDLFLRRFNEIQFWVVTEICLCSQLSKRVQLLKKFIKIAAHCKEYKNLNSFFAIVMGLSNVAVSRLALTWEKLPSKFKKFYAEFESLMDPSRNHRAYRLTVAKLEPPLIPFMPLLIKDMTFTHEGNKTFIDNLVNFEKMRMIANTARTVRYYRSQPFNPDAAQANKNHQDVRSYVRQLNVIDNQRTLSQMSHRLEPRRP
Rap guanine nucleotide exchange factor 3 (Homo sapiens), sequence (O95398 whole entry, looked up): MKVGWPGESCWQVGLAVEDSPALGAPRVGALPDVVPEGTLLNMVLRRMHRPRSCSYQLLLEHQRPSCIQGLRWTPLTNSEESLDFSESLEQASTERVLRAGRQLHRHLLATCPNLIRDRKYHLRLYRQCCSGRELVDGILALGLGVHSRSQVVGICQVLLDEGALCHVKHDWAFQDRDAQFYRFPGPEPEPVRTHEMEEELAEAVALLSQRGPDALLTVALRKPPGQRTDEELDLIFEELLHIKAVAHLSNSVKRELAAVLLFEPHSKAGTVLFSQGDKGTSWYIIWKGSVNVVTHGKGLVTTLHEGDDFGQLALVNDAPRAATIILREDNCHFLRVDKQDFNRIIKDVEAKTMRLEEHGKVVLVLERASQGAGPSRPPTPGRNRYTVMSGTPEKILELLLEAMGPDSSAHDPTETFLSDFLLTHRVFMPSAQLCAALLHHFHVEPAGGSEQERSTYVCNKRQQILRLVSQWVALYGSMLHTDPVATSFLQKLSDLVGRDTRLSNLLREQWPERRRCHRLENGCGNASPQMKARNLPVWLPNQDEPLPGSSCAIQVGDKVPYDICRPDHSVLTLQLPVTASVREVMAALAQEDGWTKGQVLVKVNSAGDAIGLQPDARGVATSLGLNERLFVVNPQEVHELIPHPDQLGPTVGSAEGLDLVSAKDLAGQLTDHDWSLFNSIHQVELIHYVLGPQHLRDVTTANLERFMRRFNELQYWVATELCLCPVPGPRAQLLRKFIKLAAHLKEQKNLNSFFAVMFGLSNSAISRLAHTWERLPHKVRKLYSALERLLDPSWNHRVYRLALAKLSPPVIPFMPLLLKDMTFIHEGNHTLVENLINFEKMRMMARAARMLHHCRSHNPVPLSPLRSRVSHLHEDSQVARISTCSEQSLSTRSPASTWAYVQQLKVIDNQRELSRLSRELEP

Regarding `CCSc1nc(C)cc(C)c1S(=O)(=O)c1ccccc1C`, the Potency entry in experiment [1] and in experiment [2] was “inactive” throughout. In addition, the activation in experiment [3] is 3.71% [at 17.1 µM, percent relative to cAMP agonist control]. The activity change, negative = inhibition in experiment [4] is 8% [at 30.8 µM].
For `O=C(O)CSc1cc(NS(=O)(=O)c2ccc(Cl)cc2)c2ccccc2c1O`, the Potency in experiment [1] was 75.7 µM (active). Also, the Potency entry in experiment [2], in experiment [3] and in experiment [4] was “inactive” in each case.
For `COc1ccc(C(C(=O)NC(C)(C)C)n2c(=O)c(-c3cc4ccccc4[nH]3)nc3ccccc32)cc1` (centres undefined), the Potency result in experiment [1], in experiment [2], in experiment [3] and in experiment [4] was “inactive” throughout.
On to `O=C1C(O)=CC(=C(c2ccccc2)c2ccccc2)c2ccccc21`, for which the Potency entry in experiment [1], in experiment [2], in experiment [3] and in experiment [4] was “inactive” each time.
`O=C(COc1ccccc1Cl)Nc1ccc(C(=O)c2ccc(C(=O)O)cc2)cc1`: the Potency result in experiment [1], in experiment [2], in experiment [3] and in experiment [4] was “inactive” each time.
With `COc1ccccc1Nc1nc2ccc(C)cc2cc1C#N`, the Potency entry in experiment [1], in experiment [2], in experiment [3] and in experiment [4] was “inactive” in each case.
Take `CCOC(=O)c1c(NC(=O)CSc2nc3ccc(C)cc3[nH]2)sc2c1CC(C)(C)NC2(C)C`: the Potency entry in experiment [1], in experiment [2], in experiment [3] and in experiment [4] was “inactive” in each case.
For `CC1=CC(C)(C)N(C(=O)c2ccc(F)cc2)c2cc3c(cc21)OCO3`, the Potency result in experiment [1], in experiment [2], in experiment [3] and in experiment [4] was “inactive” throughout.
As for `CCOC(=O)CC1C(=O)NCCN1C(=O)c1cccc(C(F)(F)F)c1` (centres undefined), the Potency result in experiment [1], in experiment [2], in experiment [3] and in experiment [4] was “inactive” in each case.
Take `CCN(CC1COc2ccccc2O1)C(=O)CN1C(=O)NC(C)(c2ccc(C)cc2)C1=O` (centres undefined): the Potency result in experiment [1], in experiment [2], in experiment [3] and in experiment [4] was “inactive” throughout.
On to `O=C(/C=C/c1ccco1)NCC1OCCc2ccccc21` (centres undefined), for which, in experiment [1], the Potency was 19 µM (active). The Potency result in experiment [2], in experiment [3] and in experiment [4] was “inactive” throughout.
Turning to `CCN(CC(=O)Nc1ccc(NC(C)=O)cc1)C(=O)C1(c2ccc(Cl)cc2)CCC1`, the Potency entry in experiment [1], in experiment [2], in experiment [3] and in experiment [4] was “inactive” in each case.
`CN(C)c1ccc(/C=C(\C#N)c2ccccn2)cc1`: the Potency entry in experiment [1], in experiment [2], in experiment [3] and in experiment [4] was “inactive” throughout.
Take `N#Cc1c(C(F)(F)F)cc(-c2ccccc2)nc1SCc1nc(N)nc(N2CCOCC2)n1`: the Potency entry in experiment [1], in experiment [2], in experiment [3] and in experiment [4] was “inactive” throughout.
In the case of `COc1ccc(-c2csc(NC(=O)c3ccccc3NS(=O)(=O)c3ccc(F)c(F)c3)n2)cc1`, the Potency in experiment [1] is 22.4 µM (active). For the same compound, the Potency result in experiment [2] was “inactive”. Moreover, the activation in experiment [3] is -1.62% [at 17.1 µM, percent relative to cAMP agonist control]. Also, the activity change, negative = inhibition in experiment [4] is -3.56% [at 30.8 µM].
As to `Cc1cc(C)cc(NC(=O)CSc2nnc(-c3cc4occc4n3C)n2-c2ccccc2C)c1`, the Potency entry in experiment [1], in experiment [2], in experiment [3] and in experiment [4] was “inactive” throughout.
As for `Cc1cc2oc(=O)c(CC(=O)O)c(C)c2c2occ(C(C)(C)C)c12`, the Potency entry in experiment [1], in experiment [2], in experiment [3] and in experiment [4] was “inactive” each time.
Turning to `COc1ccccc1CN(C)CC(=O)Nc1ccccc1-c1ccccc1`, the Potency entry in experiment [1], in experiment [2], in experiment [3] and in experiment [4] was “inactive” in each case.
In the case of `COc1cccc(N(C(=O)c2ccco2)C(C(=O)NC2CCCC2)c2cccnc2)c1` (centres undefined), the Potency result in experiment [1], in experiment [2], in experiment [3] and in experiment [4] was “inactive” in each case.
For `COc1cc(/C=C2\C(=O)N(c3cccc(C(=O)O)c3)N=C2C)ccc1OCc1ccccc1`, the Potency in experiment [1] is 37.9 µM (active). The Potency result in experiment [2], in experiment [3] and in experiment [4] was “inactive” throughout.
For the compound `Cc1ccc(CNc2cc(C)nc3nc(-c4cccc(C)c4)nn23)cc1`, the Potency result in experiment [1], in experiment [2], in experiment [3] and in experiment [4] was “inactive” throughout.
On to `COc1ccc2c(c1)C(CC(C)=O)N(c1ccc(-c3cccnc3)cc1)C(c1ccsc1)=C2` (centres undefined), for which the Potency entry in experiment [1], in experiment [2], in experiment [3] and in experiment [4] was “inactive” in each case.
In the case of `COC(=O)c1nc2nc(C)cc(=O)n2[nH]1`, the Potency result in experiment [1], in experiment [2], in experiment [3] and in experiment [4] was “inactive” each time.
As for `Cc1nn(-c2ccccc2)c(Cl)c1/C=N/Nc1ccc(S(=O)(=O)Nc2ccccc2C(=O)O)cc1[N+](=O)[O-]`, the Potency in experiment [1] was 42.6 µM (active). Further, the Potency result in experiment [2], in experiment [3] and in experiment [4] was “inactive” throughout.
For the compound `COc1ccc(/C=C2\N=C(SC)N(c3ccccc3OC)C2=O)cc1`, the Potency entry in experiment [1] and in experiment [2] was “inactive” each time. Moreover, the activation in experiment [3] was 7.24% [at 17.1 µM, percent relative to cAMP agonist control]. The activity change, negative = inhibition in experiment [4] was -8.08% [at 30.8 µM].
In the case of `CC(C)=CCc1c(O)cc2oc3c(CC=C(C)C)c(O)c(O)c(CC=C(C)C)c3c(=O)c2c1O`, in experiment [1], the Potency was 75.7 µM (active). Besides, the Potency result in experiment [2], in experiment [3] and in experiment [4] was “inactive” throughout.
As to `CCC(=O)NC(c1cccs1)c1cc([N+](=O)[O-])c2cccnc2c1O` (centres undefined), in experiment [1], the Potency is 42.6 µM (active). For the same compound, the Potency result in experiment [2], in experiment [3] and in experiment [4] was “inactive” each time.
Turning to `Cc1cc(C)c2nc(N3C(=O)C(O)=C(C(=O)c4ccco4)C3c3ccc(O)cc3)sc2c1` (centres undefined), the Potency in experiment [1] was 37.9 µM (active). In addition, the Potency result in experiment [2], in experiment [3] and in experiment [4] was “inactive” throughout.
Turning to `CCOc1ccc(C(=O)NCC(=O)Nc2ncccc2C)cc1OCC`, the Potency result in experiment [1], in experiment [2], in experiment [3] and in experiment [4] was “inactive” in each case.
In the case of `CCOc1ccc(-n2c(SCC(=O)Nc3ccc(F)cc3)nc3c([nH]c4ccccc43)c2=O)cc1`, the Potency result in experiment [1], in experiment [2], in experiment [3] and in experiment [4] was “inactive” each time.
For `O=C(Nc1sc2c(c1C(=O)O)CCC2)c1ccccc1F`, the Potency result in experiment [1], in experiment [2], in experiment [3] and in experiment [4] was “inactive” throughout.
